A short description of assay [1]: NS1 protein of Zika virus - qHTS assay to identify small molecule inhibitors in human HEK 293 cells (AID 1347053).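 Also: series mostly up to about 46 µM; plate controls were infected untreated cells for no effect and uninfected cells for full effect; nearly all actives have a fitted effect of over 55% in size.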 The procedure, abridged: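 Compound-treated (1 h pre-infection) HEK 293 cells infected with ZIKV MR766, MOI = 0.5; after 24 h at 37 C, NS1 read by TR-FRET; data normalized to uninfected and infected controls.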
(In general: Quantitative high-throughput screening tests each substance at several concentrations.)

The nature of assay [2]: qHTS of pediatric cancer cell lines to identify multiple opportunities for drug repurposing: Primary screen for TC32 cells (AID 1347089). Also: % is scaled to controls: 0 for no effect and ±100 for the full control effect; nearly all actives have a fitted effect of over 60% in size. The procedure, abridged: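 Luminescent ATP read-out (CellTiter-Glo) of metabolically active TC32 cells after 48 h exposure. Concentration-response curves came from 11-point (MIPE, 0.78 nM–46 µM) or 8-point (NPC, 0.59 nM–46 µM) primary titrations; follow-up used 11 points.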

Assay [3] can be described thus: qHTS of pediatric cancer cell lines to identify multiple opportunities for drug repurposing: Primary screen for SJ-GBM2 cells (AID 1347091). Also: potency is read from the fitted curve at half-maximal effect.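 As to activity change, negative = cytotoxic: plate controls were DMSO neutral control for no effect and bortezomib for full effect.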 In short, it runs like this:
(§1)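 Viability measured as metabolically active cells via CellTiter-Glo luminescence following 48 hours of compound exposure, 11-point dilutions in confirmatory testing. 500-1,000 cells/well plated 5 hours before dosing; controls were DMSO and 2.3 µM bortezomib.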

Assay [4] in a line: qHTS of pediatric cancer cell lines to identify multiple opportunities for drug repurposing: Primary screen for A673 cells (AID 1347092). Also: nearly all actives have a fitted effect of over 45% in size. Also: potency is read from the fitted curve at half-maximal effect. As to activity change, negative = cytotoxic: % is scaled to controls: 0 for no effect and ±100 for the full control effect. The procedure, abridged: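 Cell viability of A673 measured by CellTiter-Glo ATP luminescence after 48 hours compound exposure. Dilution series spanned 0.78 nM to 46 µM (MIPE, 11-point) or 0.59 nM to 46 µM (NPC, 8-point); bortezomib 2.3 uM positive control.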

The nature of assay [5]: qHTS of pediatric cancer cell lines to identify multiple opportunities for drug repurposing: Primary screen for DAOY cells (AID 1347090).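 Also: series mostly up to about 46 µM; plate controls were DMSO for no effect and bortezomib for full effect; nearly all actives have a fitted effect of over 55% in size.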 The procedure, abridged:
as §1

The source of these data is PubChem BioAssay (NCATS).

Each structure is given as a SMILES string. Records with an inconclusive call do not appear. Unmarked numbers belong to inactive results. The source made the active and inactive calls. Calls follow the shape of the dose curve; as a rule, active = well fitted curve in the direction sought with a large enough effect; inconclusive = small, poorly fitted or top-dose-only effect, or another doubt; inactive = no such curve, though single readings can be large; an effect the other way counts as inactive or inconclusive.

For `CC(C)C(=O)Nc1cccc(C(F)(F)F)c1`, the Potency result in assay [1], in assay [2], in assay [3] and in assay [4] was “inactive” in each case.
For `CN1Cc2cc(C(=O)N3CCC(C4CCNCC4)CC3)ccc2NC(CC(=O)O)C1=O` (stereo not given), the Potency entry in assay [1], in assay [5], in assay [3] and in assay [4] was “inactive” each time.
With `CCCCCCOC(=O)NC(=N)c1ccc(NCc2nc3cc(C(=O)N(CCC(=O)OCC)c4ccccn4)ccc3n2C)cc1`, the Potency entry in assay [1] and in assay [5] was “inactive” in each case. Besides, the Potency in assay [3] was 21.1 µM (active).
Turning to `OCCc1ccccc1`, the Potency result in assay [1], in assay [2], in assay [3] and in assay [4] was “inactive” throughout.
With `COC(=O)CCCCC(CCSS/C(CCO)=C(\C)N(C=O)Cc1cnc(C)nc1N)SC(C)=O` (stereo not given), the Potency result in assay [1], in assay [2], in assay [3] and in assay [4] was “inactive” each time.
As for `Nc1nc(=O)n([C@@H]2O[C@H](CO)[C@@H](O)[C@@H]2F)cc1I`, the Potency entry in assay [1], in assay [5] and in assay [3] was “inactive” throughout.
With `Cc1oc(-c2ccccc2)nc1CCC(=O)c1ccc(CC2SC(=O)NC2=O)cc1` (stereo not given), the Potency result in assay [1], in assay [2], in assay [3] and in assay [4] was “inactive” throughout.
In the case of `COc1ccc(OC(=O)N(CC(=O)O)Cc2ccc(OCCc3nc(-c4ccccc4)oc3C)cc2)cc1`, the Potency entry in assay [1], in assay [2], in assay [3] and in assay [4] was “inactive” in each case.
`C[C@@H](O[C@H]1OCCN(Cc2n[nH]c(=O)[nH]2)[C@H]1c1ccc(F)cc1)c1cc(C(F)(F)F)cc(C(F)(F)F)c1`: the Potency entry in assay [1] and in assay [2] was “inactive” each time. The Potency in assay [3] was 21.1 µM (active).
On to `O=C1Nc2ccccc2C1(c1ccc(O)cc1)c1ccc(O)cc1`, for which the Potency result in assay [1], in assay [5], in assay [3] and in assay [4] was “inactive” throughout.
Regarding `COc1cc2c(cc1OC)C(=O)CC2`, the Potency result in assay [1], in assay [2], in assay [3] and in assay [4] was “inactive” in each case.
As for `O=C1CC2(CCCC2)CC(=O)N1`, the Potency entry in assay [1], in assay [5], in assay [3] and in assay [4] was “inactive” in each case.
Take `OC1(c2ccc(Cl)cc2)CCNCC1`: the Potency result in assay [1], in assay [2], in assay [3] and in assay [4] was “inactive” in each case.
As to `Oc1cccc2[nH]ccc12`, the Potency entry in assay [1], in assay [2], in assay [3] and in assay [4] was “inactive” throughout.
As to `O=C(CCCCC(=O)Nc1c(I)cc(I)c(C(=O)O)c1I)Nc1c(I)cc(I)c(C(=O)O)c1I`, the Potency result in assay [1], in assay [5], in assay [3] and in assay [4] was “inactive” throughout.
Regarding `CCCCNc1ccc(C(=O)OCCN(CC)CC)cc1`, the Potency result in assay [1], in assay [2], in assay [3] and in assay [4] was “inactive” each time.
For `CCC(=O)Oc1ccc2c(c1)CC[C@@H]1[C@@H]2CC[C@@]2(C)[C@H]1C[C@@H](OC(=O)CC)[C@@H]2OC(=O)CC`, the Potency entry in assay [1], in assay [2] and in assay [3] was “inactive” each time.
On to `C1=CC2C3C=CC(C3)C2C1` (stereo not given), for which the Potency entry in assay [1], in assay [2], in assay [3] and in assay [4] was “inactive” in each case.
Consider `O=C(OCC(O)CO)c1ccccc1Nc1ccnc2c(C(F)(F)F)cccc12` (stereo not given), for which the Potency result in assay [1], in assay [5], in assay [3] and in assay [4] was “inactive” throughout.
Turning to `CC(C)=CCC/C(C)=C/CC/C(C)=C/C(=O)OCC(=O)[C@@]1(O)CC[C@H]2[C@@H]3CCC4=CC(=O)C=C[C@]4(C)[C@H]3[C@@H](O)C[C@@]21C`, the Potency entry in assay [1], in assay [2] and in assay [4] was “inactive” in each case. The Potency in assay [3] was 13.3 µM (active).
For the compound `CC(=O)N[C@@H](CCC(N)=O)C(=O)O`, the Potency entry in assay [1], in assay [2], in assay [3] and in assay [4] was “inactive” in each case.
Take `Nc1nnnn1-c1ccccc1`: the Potency entry in assay [1], in assay [2], in assay [3] and in assay [4] was “inactive” each time.
Regarding `Cc1ccc(C(=O)C(=O)O)cc1C`, the Potency result in assay [1], in assay [2], in assay [3] and in assay [4] was “inactive” in each case.
For `CCOc1ccccc1OCC1CNCCO1` (stereo not given), the Potency entry in assay [1], in assay [3] and in assay [4] was “inactive” throughout.
Take `CCOc1ncc(F)c(=O)[nH]1`: the Potency entry in assay [1], in assay [5], in assay [3] and in assay [4] was “inactive” throughout.
On to `CCOC(=O)C1=C(C)NC(C)=C(C(=O)OCC)C1c1ccccc1/C=C/C(=O)OC(C)(C)C`, for which, in assay [2], the Potency entry is “inactive”.
`Cc1ccc(C(C)OC(=O)C2(C)CCC(C(=O)O)C2(C)C)cc1` (stereo not given): the Potency entry in assay [2], in assay [5] and in assay [3] was “inactive” throughout.
`CCCCCOc1ccccc1/C(=C\SC)n1ccnc1`: the Potency result in assay [1], in assay [5] and in assay [3] was “inactive” each time. In addition, the Potency in assay [4] is 26.6 µM (active).
In the case of `O=C1NC(c2ccccc2)(c2ccccc2)C(=O)N1COP(=O)(O)O`, the Potency entry in assay [1], in assay [5], in assay [3] and in assay [4] was “inactive” each time.
Turning to `Cc1ccc(CCn2c3c(c4cc(Cl)ccc42)CN(C)CC3)cn1`, the Potency entry in assay [2], in assay [5] and in assay [3] was “inactive” each time.
Regarding `O=C(Oc1ccccc1)c1ccccc1O`, the Potency result in assay [1], in assay [5], in assay [3] and in assay [4] was “inactive” each time.
Consider `O=C1CCCc2c(O)cccc21`, for which the Potency result in assay [2], in assay [5] and in assay [3] was “inactive” throughout.
Take `NCC[C@H](O)C(=O)N[C@@H]1C[C@H](N)[C@@H](O[C@H]2O[C@H](CN)[C@@H](O)[C@H](O)[C@@H]2O)[C@H](O)[C@@H]1O[C@H]1O[C@H](CO)[C@@H](O)[C@H](N)[C@@H]1O`: the activity change, negative = inhibition in assay [1] is -0.409% [at 0.593 µM]. Further, the activity change, negative = cytotoxic was 11.4% [at 0.597 µM] in assay [5], 26.2% [at 0.597 µM] in assay [3] and -3.3% [at 0.597 µM] in assay [4].
As for `COc1ccc(/C(C)=C/C(=O)O)c(OC)c1`, the Potency entry in assay [1], in assay [5], in assay [3] and in assay [4] was “inactive” throughout.
`O=C(NN1CCCC1)NS(=O)(=O)c1ccc(Cl)cc1`: the Potency entry in assay [1], in assay [5], in assay [3] and in assay [4] was “inactive” in each case.
For the compound `O=c1[nH]sc2cc(Cl)ccc12`, the Potency entry in assay [1] was “inactive”. Also, the Potency in assay [4] is 0.001 µM (active).
As to `O=C(CCCl)NCc1ccccc1`, the Potency entry in assay [1], in assay [5], in assay [3] and in assay [4] was “inactive” in each case.
On to `CCCC(=O)O[C@]1(C(=O)CCl)[C@@H](C)C[C@H]2[C@@H]3CCC4=CC(=O)C=C[C@]4(C)[C@@]3(F)C(=O)C[C@@]21C`, for which, in assay [2], the Potency result is “inactive”.
For the compound `CC(C)NC(=O)c1ccc(C=O)cc1`, the Potency result in assay [1], in assay [5], in assay [3] and in assay [4] was “inactive” in each case.
As to `C/C=C(/C(=C/C)c1ccc(OC(C)=O)cc1)c1ccc(OC(C)=O)cc1`, the Potency entry in assay [2] is “inactive”.
Take `CC(=O)O[C@@H]1CC2C3CCc4cc(OC(=O)c5ccccc5)ccc4C3CCC2(C)[C@H]1OC(C)=O` (stereo not given in full): the Potency entry in assay [1], in assay [5], in assay [3] and in assay [4] was “inactive” in each case.
